Assay [1] relates to Plasmodium falciparum Sir2 (PF13_0152, Sir2A). As to the kind of experiment: pfSir2 binders on small-molecule microarrays, primary screen, biochemical, small-molecule microarray, 635 nm fluorescence (AID 1098).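 Also: score merges spot fluorescence intensity with its signal-to-noise ratio.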 Particulars: small-molecule microarray binding, fluorescence 635 nm; higher = more signal.
Assay [2] is described as follows: small-molecule microarray binders of probe aDKK1, primary screen, biochemical, biotinylated probe, 635/667 nm fluorescence (AID 1099).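 Also: score merges 667nm spot fluorescence with signal to noise across triplicate slides.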 Particulars: higher = more signal.
Assay [3] is described as follows: small-molecule microarray binders of probe aCHRDL2, primary screen, biochemical, biotinylated probe, 635/667 nm fluorescence (AID 1100). The note with it: higher = more signal.
Assay [4] is described as follows: splicing luciferase reporter signal modulators, primary screen, spliceosome inhibition project, cell-based, HEK293, splice +/- reporter (AID 1101).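 Also: HEK293 cells carrying a splicing-competent luciferase reporter gene; test concentration not given here.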 The note with it: luminescence, 24 h, higher = more signal, called active from +8 up or from −8 down. (A reporter such as luciferase makes a cellular process visible.)
Assay [5] has as its target Fibroblast growth factor 10 (Homo sapiens) (UniProt O15520). As to the kind of experiment: FGF10 binders on small-molecule microarrays, primary screen, biochemical, small-molecule microarray, 635 nm fluorescence (AID 1102). Particulars: FGF10 binding, fluorescence 635 nm, higher = more signal.
For assay [6], the system named is glycogen synthase kinase-3 (GSK3A per assay name; protocol says GSK3B). As to the kind of experiment: GSK3 binders on small-molecule microarrays, primary screen, biochemical, small-molecule microarray, 635 nm fluorescence, GSK3A (AID 1103). Also: the record names both GSK3A and GSK3B. The note with it: small-molecule microarray binding, fluorescence 635 nm; higher = more signal.
The target of assay [7] is Epidermal growth factor receptor (Homo sapiens) (UniProt P00533). As to the kind of experiment: EGFR binders on small-molecule microarrays, primary screen, biochemical, small-molecule microarray, 635 nm fluorescence (AID 1104).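 Also: score merges 667 nm emission intensity with spot signal to noise over triplicate slides.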 The note with it: EGFR binding, higher = more signal.
Sequence of Epidermal growth factor receptor (Homo sapiens) (P00533 whole entry, looked up): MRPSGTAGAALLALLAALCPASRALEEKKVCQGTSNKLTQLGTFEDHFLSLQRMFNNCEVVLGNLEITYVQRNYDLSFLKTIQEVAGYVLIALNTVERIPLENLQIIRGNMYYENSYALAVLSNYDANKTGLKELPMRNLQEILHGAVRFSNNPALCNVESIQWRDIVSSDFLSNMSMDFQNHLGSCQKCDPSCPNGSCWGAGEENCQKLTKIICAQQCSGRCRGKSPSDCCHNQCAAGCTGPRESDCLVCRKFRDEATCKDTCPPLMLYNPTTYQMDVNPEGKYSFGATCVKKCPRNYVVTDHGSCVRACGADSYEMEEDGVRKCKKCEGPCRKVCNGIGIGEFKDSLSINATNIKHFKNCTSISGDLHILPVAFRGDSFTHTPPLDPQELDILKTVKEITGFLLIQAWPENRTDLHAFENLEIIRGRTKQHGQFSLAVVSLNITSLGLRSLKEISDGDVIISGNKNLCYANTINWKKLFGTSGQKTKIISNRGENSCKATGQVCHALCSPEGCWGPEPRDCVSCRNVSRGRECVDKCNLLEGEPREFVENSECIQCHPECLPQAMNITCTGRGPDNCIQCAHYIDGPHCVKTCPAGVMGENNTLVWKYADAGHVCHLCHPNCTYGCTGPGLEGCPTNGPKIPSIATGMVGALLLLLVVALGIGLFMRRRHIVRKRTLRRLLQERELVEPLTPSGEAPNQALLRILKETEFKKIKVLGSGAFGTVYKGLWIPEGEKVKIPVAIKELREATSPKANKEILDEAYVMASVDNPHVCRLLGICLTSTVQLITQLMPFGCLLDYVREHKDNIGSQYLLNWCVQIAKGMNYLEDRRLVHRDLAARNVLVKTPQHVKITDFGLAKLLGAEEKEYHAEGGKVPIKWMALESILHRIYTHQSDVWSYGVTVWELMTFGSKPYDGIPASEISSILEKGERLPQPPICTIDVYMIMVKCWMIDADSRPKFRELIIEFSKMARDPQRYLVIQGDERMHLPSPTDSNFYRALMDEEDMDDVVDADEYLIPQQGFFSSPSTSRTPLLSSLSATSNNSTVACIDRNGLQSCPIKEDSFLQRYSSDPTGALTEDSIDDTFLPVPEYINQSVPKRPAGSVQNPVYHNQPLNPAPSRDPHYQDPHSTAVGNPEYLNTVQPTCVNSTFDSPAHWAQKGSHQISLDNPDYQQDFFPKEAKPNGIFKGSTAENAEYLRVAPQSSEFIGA
Assay [8] concerns the target Follistatin-related protein 3 (Homo sapiens) (UniProt O95633). As to the kind of experiment: FSTL3 binders on small-molecule microarrays, primary screen, biochemical, small-molecule microarray, 635 nm fluorescence (AID 1105).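 Also: score merges emission near 667 nm and signal to noise per printed spot across three slides.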 Particulars: FSTL3 binding, higher = more signal.
In assay [9] the target is Dickkopf-related protein 1 (Homo sapiens) (UniProt O94907). As to the kind of experiment: DKK1 binders on small-molecule microarrays, primary screen, biochemical, small-molecule microarray, 635 nm fluorescence scan (AID 1106).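 Also: score merges emission near 667 nm with signal to noise over three replicate slides.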 Particulars: DKK1 binding, higher = more signal.
Sequence of Dickkopf-related protein 1 (Homo sapiens) (O94907 whole entry, looked up): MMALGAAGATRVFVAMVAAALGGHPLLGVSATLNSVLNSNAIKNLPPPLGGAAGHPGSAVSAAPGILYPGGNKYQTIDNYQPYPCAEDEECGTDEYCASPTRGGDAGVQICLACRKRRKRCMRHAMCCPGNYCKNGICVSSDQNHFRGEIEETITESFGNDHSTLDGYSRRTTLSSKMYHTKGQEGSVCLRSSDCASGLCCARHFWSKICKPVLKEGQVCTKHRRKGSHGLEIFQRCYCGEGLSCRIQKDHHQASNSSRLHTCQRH
Assay [10] relates to Inhibin beta A chain (activin A). As to the kind of experiment: INHBA (activin A) binders on microarrays, primary screen, biochemical, small-molecule microarray, 635 nm fluorescence scan (AID 1107).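 Also: mouse activin A protein probed at 4.33 µg/mL on printed slides; score merges bound-protein fluorescence near 667 nm with spot signal-to-noise.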 Particulars: small-molecule microarray binding, higher = more signal.
The subject of assay [11] is Human papillomavirus type 1a protein E7 (residues 44-93). As to the kind of experiment: HPV1a E7 fragment binders on microarrays, primary screen, biochemical, small-molecule microarray, residues 44-93, 635 nm fluorescence (AID 1108).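 Also: E7 fragment applied at 1 µg/mL in TBST for 1 h at 4 C; score combines spot fluorescence with its signal to noise ratio.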 Particulars: small-molecule microarray binding, fluorescence 635 nm; higher = more signal.
Assay [12] in a line: modulators of HCV replicon luciferase signal, primary screen, HCV replication inhibitor project, Huh7 cells, luciferase reporter (AID 1109).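 Also: huh7 hepatoma cells harbouring a luciferase neomycin HCV replicon reporter; luciferase luminescence as measure of HCV replicon replication; test concentration not given here.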 The note with it: 48 h, higher = more signal. (In general: Replicon systems follow genome replication, usually without infectious particles.)
The target in assay [13] is Left-right determination factor 2 (Homo sapiens) (UniProt O00292). As to the kind of experiment: LEFTY2 binders on small-molecule microarrays, primary screen, biochemical, small-molecule microarray, 635 nm fluorescence scan (AID 1110). The note with it: LEFTY2 binding, higher = more signal.
Sequence of Left-right determination factor 2 (Homo sapiens) (O00292 whole entry, looked up): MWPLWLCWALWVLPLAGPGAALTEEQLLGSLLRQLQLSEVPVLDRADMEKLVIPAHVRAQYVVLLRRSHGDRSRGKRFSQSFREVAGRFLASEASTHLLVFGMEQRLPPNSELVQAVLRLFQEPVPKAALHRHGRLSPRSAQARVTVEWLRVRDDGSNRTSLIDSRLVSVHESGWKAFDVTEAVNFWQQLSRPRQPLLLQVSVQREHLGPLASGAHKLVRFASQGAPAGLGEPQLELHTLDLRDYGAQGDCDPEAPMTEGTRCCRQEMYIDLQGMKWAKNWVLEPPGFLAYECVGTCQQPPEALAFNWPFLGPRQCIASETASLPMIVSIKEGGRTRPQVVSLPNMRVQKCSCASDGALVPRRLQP
In assay [14] the target is Calmodulin-1 (Homo sapiens) (UniProt P0DP23). As to the kind of experiment: CALM1 binders on microarrays, EGTA buffer, profiling panel, biochemical, small-molecule microarray, Cy5-labelled CALM1 (AID 1111).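 Also: labelled calmodulin applied in Tris saline Tween buffer holding calcium plus EGTA and DTT.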 The note with it: Cy5-CALM1 binding fluorescence, higher = more signal.
Assay [15] has the same target. As to the kind of experiment: calcium-bound CALM1 binders on microarrays, profiling panel, artefact control for SMM control-protein annotation, biochemical, small-molecule microarray, Cy5-labelled CALM1, plus calcium (AID 1112).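 Also: score merges spot fluorescence with signal to noise from triplicate slides.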 The note with it: Cy5-CALM1 binding fluorescence, higher = more signal.
Assay [16] can be described thus: small-molecule microarray binders of probe aWnt5a, primary screen, biochemical, biotinylated probe, 635/667 nm fluorescence (AID 1113).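 Also: score merges 667 nm fluorescence intensity with signal-to-noise per printed feature.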 Particulars: higher = more signal.
Assay [17] can be described thus: small-molecule microarray binders of probe aShh, primary screen, biochemical, biotinylated probe, 635/667 nm fluorescence (AID 1114).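 Also: probe is biotin-labelled aShh protein from a stem cell growth factor screen; measures binding of labelled protein to compounds printed on the slide; score merges feature fluorescence at 667 nm with signal-to-noise.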 Particulars: higher = more signal.
Assay [18] in a line: small-molecule microarray binders of probe aNog, primary screen, biochemical, biotinylated probe, 635/667 nm fluorescence (AID 1115).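 Also: probe is biotinylated aNog protein used at 0.15 µg/mL for 1 h at 4 C; z-score combines 667 nm fluorescence of each spot with its signal to noise.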 Particulars: higher = more signal.
Assay [19] deals with Torsin-1A-interacting protein 1 (Homo sapiens) (UniProt Q5JTV8). As to the kind of experiment: LAP1 binders from COS7 cell lysate, primary screen, small-molecule microarray, 635/667 nm fluorescence (AID 1116). Particulars: COS7-hLAP1 lysate binding, 635 nm fluorescence, higher = more signal.
Sequence of Torsin-1A-interacting protein 1 (Homo sapiens) (Q5JTV8 whole entry, looked up): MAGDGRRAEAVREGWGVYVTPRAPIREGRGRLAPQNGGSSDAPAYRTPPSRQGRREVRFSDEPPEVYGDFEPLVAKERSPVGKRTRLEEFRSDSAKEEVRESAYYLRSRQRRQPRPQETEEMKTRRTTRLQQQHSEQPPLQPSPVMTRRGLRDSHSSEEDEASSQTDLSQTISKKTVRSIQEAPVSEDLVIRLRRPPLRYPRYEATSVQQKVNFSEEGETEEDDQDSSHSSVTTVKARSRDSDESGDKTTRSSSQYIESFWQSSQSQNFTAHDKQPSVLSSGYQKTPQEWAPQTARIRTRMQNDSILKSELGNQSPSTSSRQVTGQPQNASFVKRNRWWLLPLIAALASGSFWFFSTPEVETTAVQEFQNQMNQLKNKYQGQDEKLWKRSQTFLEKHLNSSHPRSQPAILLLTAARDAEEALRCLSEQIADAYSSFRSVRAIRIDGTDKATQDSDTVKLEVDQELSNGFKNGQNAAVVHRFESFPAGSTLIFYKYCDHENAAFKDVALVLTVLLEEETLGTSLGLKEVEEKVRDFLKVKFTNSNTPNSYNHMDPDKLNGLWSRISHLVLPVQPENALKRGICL
The target of assay [20] is Alpha-bungarotoxin (Bungarus multicinctus) (UniProt P60615). As to the kind of experiment: alpha-bungarotoxin binders on microarray, profiling panel, artefact control for SMM control protein annotation, biochemical, small-molecule microarray, Alexa647 label, 635/667 nm fluorescence (AID 1117). Particulars: alpha-BTX-A647 binding fluorescence, higher = more signal.
Sequence of Alpha-bungarotoxin (Bungarus multicinctus) (P60615 whole entry, looked up): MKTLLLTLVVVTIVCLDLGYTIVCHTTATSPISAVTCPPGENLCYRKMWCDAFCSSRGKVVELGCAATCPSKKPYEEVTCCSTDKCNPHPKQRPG

Experimental findings from PubChem BioAssay are described below.

Calls of active or inactive are those of the source.

Sequence of Follistatin-related protein 3 (Homo sapiens) (O95633 whole entry, looked up): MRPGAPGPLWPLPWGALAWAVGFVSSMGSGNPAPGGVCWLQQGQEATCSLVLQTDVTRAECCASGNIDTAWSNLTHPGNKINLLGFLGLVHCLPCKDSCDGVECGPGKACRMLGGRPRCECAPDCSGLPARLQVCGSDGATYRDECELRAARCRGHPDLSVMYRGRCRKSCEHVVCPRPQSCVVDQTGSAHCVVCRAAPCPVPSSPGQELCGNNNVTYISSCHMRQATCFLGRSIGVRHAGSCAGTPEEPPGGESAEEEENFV
Sequence of Fibroblast growth factor 10 (Homo sapiens) (O15520 whole entry, looked up): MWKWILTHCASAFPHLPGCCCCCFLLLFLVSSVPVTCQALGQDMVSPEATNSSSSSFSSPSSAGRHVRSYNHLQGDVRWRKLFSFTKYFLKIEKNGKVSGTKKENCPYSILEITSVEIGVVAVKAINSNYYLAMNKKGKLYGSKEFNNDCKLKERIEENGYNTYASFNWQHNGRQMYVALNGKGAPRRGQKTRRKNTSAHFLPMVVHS

`C[N+](C)(C)CCCC[C@@H]1NC(=O)[C@@H]2C[C@H](C(=O)NCc3ccc(F)cc3)[C@H](c3ccc(O)cc3)N2C1=O`: the composite z-score was 1.12 in assay [1]; -0.277 in [2]; 0.216 in assay [3]; 0.535 in assay [5]; -0.933 in [6]; -0.617 in assay [7]. Besides, the composite z-score was -0.249 in assay [8]; 0.549 in assay [9]; -0.879 in [10]; 0.132 in assay [11]; -0.392 in assay [13]; -0.1 in [14]. Moreover, the composite z-score was 0.0305 in assay [15]; -0.178 in assay [16]; -0.381 in assay [17]; -0.28 in assay [18]; 2.44 in assay [19]; 1.24 in assay [20]. The z-score in [4] is 1.26 (inactive); in assay [12], -0.0213.

On to `O=C1O[C@@H](c2ccccc2)[C@@H](c2ccccc2)N2[C@@H](c3ccc(OCCO)cc3)[C@]3(C(=O)Nc4ccc(C#CCCO)cc43)[C@@H](C(=O)O)[C@H]12`, for which the composite z-score was determined as 1.81 in [1]; 0.416 in assay [2]; 1.17 in [3]; 1.41 in assay [5]; 0.746 in [6]; 0.702 in [7]. For the same compound, the composite z-score in assay [8] was found to be 0.988; in [9] it was 0.151; in assay [10], 1.34; in assay [11], 1.08; in [13] it was 0.687; in [14], 2.03. The composite z-score in assay [15] was found to be 0.408; in assay [16], 0.663; in assay [17], 0.582; in [18] it was 2.45; in [19], 1.99; in [20], 1.95. Besides, the z-score in assay [4] is 0.362 (inactive); in [12] it was -0.22.

Turning to `N#Cc1ccc(C(O)C2C=CC3C(=O)NC(=O)C3N2Nc2ccc(Cl)cc2Cl)cc1` (stereo not given), the composite z-score in assay [1] was 1.42; in assay [2], 0.558; in assay [3], 1.13; in assay [5], 0.599; in assay [6] it was -0.344; in assay [7] it was 0.0129. Besides, the composite z-score is -0.124 in [8]; -0.577 in [9]; 1.03 in [10]; 0.544 in [11]; -0.535 in assay [13]; 1.69 in [14]. Besides, the composite z-score is 0.635 in [15]; 0.0438 in assay [16]; 0.296 in [17]; 0.732 in assay [18]; 2.08 in assay [19]; 0.531 in assay [20]. The z-score in assay [4] was 1.9 (inactive); in [12], -0.436.

Turning to `COCCOC(=O)N1C(=O)[C@@]2(c3cc(C#CCC(C(=O)OC)C(=O)OC)ccc31)[C@H](C(N)=O)[C@H]1C(=O)O[C@H](c3ccccc3)[C@H](c3ccccc3)N1[C@@H]2c1ccc(O)cc1`, the composite z-score in [1] was found to be 1.09; in assay [2], 0.235; in assay [3], 0.283; in [5] it was 1.42; in [6], 0.863; in assay [7] it was 0.69. Besides, the composite z-score is 1 in [8]; 0.938 in assay [9]; 0.187 in assay [10]; 1.42 in assay [11]; 0.713 in [13]; 1.01 in assay [14]. For the same compound, the composite z-score in [15] is 0.0194; in assay [16], 0.0179; in assay [17] it was 0.0328; in [18] it was -0.543; in assay [19], 1.08; in assay [20], 1.61. Also, the z-score in [4] is -1.59 (inactive); in assay [12] it was -2.77.

For the compound `C=CCN1C(=O)[C@]2(O[C@H](CCn3cc([C@H](O)c4ccccc4)nn3)[C@@H]([Si](C)(C)c3ccc(OC)cc3)[C@@H]2C)c2cc(NC(=O)c3ccc(OC)cc3)ccc21`, the composite z-score is 0.73 in [1]; -0.125 in assay [2]; 0.349 in assay [3]; 0.028 in assay [5]; -0.131 in assay [6]; 0.108 in assay [7]. Also, the composite z-score in [8] is 0.527; in assay [9] it was 0.598; in assay [10], 0.961; in assay [11], 1.15; in [13], 0.5; in assay [14], -0.0632. Further, the composite z-score was -0.564 in assay [15]; -0.0748 in [16]; -0.221 in assay [17]; -0.124 in assay [18]; 0.725 in assay [19]; 0.464 in [20]. Besides, the results for the z-score in [4] and in [12] were -0.768 (inactive) and -4.74, respectively.
